Shiga inhibitor = Shiga toxin inhibition | 9.2% of 290,000 active | inhibition, % at 38.7 µM | Vero cells, Shiga toxin protein synthesis inhibition reporter | AID 2315; in the data active means inhibition mostly above about 28%, no sharp cut-off; inactive means mostly below about 43%; further: 0% is about no effect
CHX counter = affects cycloheximide protein synthesis inhibition readout, counter-screen | cell reporter, cycloheximide protein synthesis inhibition counterscreen | max response, % | 12% of 300,000 active | AID 2314; in the data active means max response mostly above about 13%, no sharp cut-off; inactive means mostly below about 14%; further: read at 38.3 µM for the half of the compounds with a filed dose; 0% is about no effect
LASV entry inh = blocks Lassa virus binding to or entry into cells. Lassa virus pseudotype entry inhibition, cell reporter. Potency, µM (doses to about 37.9 µM), inactives show at the highest dose activity change, negative = inhibition, hits mostly inhibitors. 1.2% of 300,000 active. AID 540256; calls by dose curve; tested in HEK293 cells; further: potency means the concentration at half of the fitted maximal effect; on the % scale 0 is the no-effect control and ±100 the full control effect; nearly all actives have a fitted effect of over 50% in size
VACV mCherry inh = vaccinia inhibition (mCherry reporter); Vaccinia virus mCherry reporter infection, fluorescence; Potency, µM (highest dose often 36.5 µM), for inactives: top-dose activity change, negative = inhibition, usual class: inhibitors; 0.63% of 310,000 active; AID 720579; calls by dose curve; tested in A549 cells; further: potency means the concentration at half of the fitted maximal effect; on the % scale 0 is the no-effect control and ±100 the full control effect; nearly all actives have a fitted effect of over 35% in size
VACV Venus inh = inhibitors of vaccinia virus (Venus reporter); Vaccinia virus Venus reporter expression, fluorescence; Potency, µM (titrated, usually from 36.5 µM), inactives show at the highest dose activity change, negative = inhibition, hits mostly inhibitors; 0.46% of 330,000 active; AID 720580; calls by dose curve; tested in A549 cells; further: potency means the concentration at half of the fitted maximal effect; on the % scale 0 is the no-effect control and ±100 the full control effect; nearly all actives have a fitted effect of over 30% in size
MARV entry inh = blocks Marburg virus binding to or entry into cells. 1.8% of 300,000 active. AID 540276. Marburg virus pseudotyped entry inhibition, cell reporter. Potency, µM (top dose mostly 37.8 µM), for the others: at the highest dose activity change, negative = inhibition, hits mostly inhibitors; calls by dose curve; tested in HEK293 cells; further: potency means the concentration at half of the fitted maximal effect; on the % scale 0 is the no-effect control and ±100 the full control effect
* hit, by the source's call; i = inactive; ? = inconclusive; . = no result shown; [ ] = dose if it differs, or a comment. The full list was thinned out, with hits kept by preference.

SMILES | Shiga inhibitor | CHX counter | LASV entry inh | VACV mCherry inh | VACV Venus inh | MARV entry inh
COc1ccc(CC2NCC(O)C2OC(C)=O)cc1 (stereo not given) | . | . | . | 0.0089µM* | 0.11µM* | .
CC(C)c1nc2scc(-c3ccc(Cl)cc3)c2c(=O)n1N | 73* | 38* | . | . | . | .
COc1ccccc1C/C(N)=N/OC(=O)c1cccc([N+](=O)[O-])c1C | 21 | 15* | ? | -25% | -18% | ?
CC(=O)Nc1ccc(NC(=O)/C=C/c2ccc3c(c2)OCO3)cc1 | 23 | 32* | -10% | 0% | 3% | -29%[46.1 µM]
NC(=O)c1c(NC(=O)Cc2cccs2)sc2c1CCC2 | 19* | 16* | -13% | . | ? | 3%
Cc1oc(-c2ccc(-c3ccccc3)cc2)nc1CN(CCO)C(C)C | 32 | 37* | ? | i | -13% | ?
Cc1cc(Br)ccc1OCC(=O)NNC(=O)C(=O)Nc1ccccc1 | 50* | 13 | 23% | -10% | -2% | ?
Cc1cc(C)n2nc(-c3ccc(F)cc3)nc2n1 | 84 | 24* | ? | . | -9% | 5%
COc1ccc(NC2=C(c3ccc(C(F)(F)F)cc3)C(=O)c3ccccc32)cc1 | . | . | -3%[46.1 µM] | -5% | 10% | -13%[46.1 µM]
Cc1cc(C)c(-c2noc(C(=O)OC(C)(C)C)c2C(=O)OC(C)(C)C)c(C)c1 | -5 | -2 | -9% | -4% | -2% | -16%
COc1ccc(-c2cc3nc(C)cc(N)n3n2)cc1 | 73 | 15* | ? | -8% | -14% | ?
COc1ccc(C(=O)NN=C(Cc2ccccc2)Cc2ccccc2)cc1OC | 11 | 0 | ? | -1% | -19% | 2%
CSc1nsc(SCC(=O)Nc2nc3ccc(C)cc3s2)n1 | 34 | 20* | . | i | -8% | .
Cn1c(NC(=O)C[n+]2cc(-c3ccc(F)cc3)n3c2CCC3)cc(=O)n(C)c1=O | 19 | -3 | -8% | -14% | -10% | -5%
Cc1ccc2nc(SCC(=O)N3CCN(C(=O)c4ccco4)CC3)[nH]c2c1 | 12 | 10 | -9% | -12% | -11% | 27%
Cn1cnc2cc(NC(=O)c3ccc(Cl)cc3)ccc21 | 55* | 27* | . | -9% | -5% | .
C(=NNC1=NCCN1)c1ccnc2ccccc12 | . | . | . | i | -5% | .
COc1ccc(NC(=O)c2c(C)nn(-c3ccccc3)c2Cl)cc1 | . | 16* | ? | -15% | -8% | ?
Cn1c(CN2CCCC2)nc2cc(NC(=O)c3ccc(Cl)cc3)ccc21 | 42* | 35* | 20% | -13% | -28% | -28%
COc1ccc(NC(=O)CCN2C(=O)C3C4CCC(C4)C3C2=O)cc1 (stereo not given) | 38 | 17* | -15% | -8% | 0% | -14%
Cc1ccc(-c2n[nH]c(=S)n2-c2ccccc2)cc1 | -4 | -1 | 0% | -14% | -7% | 5%
COCCSc1nnc(NC(=O)C(C)(C)C)s1 | 111* | 59* | ? | -10% | -9% | -1%
O=C(COc1ccccc1Cl)Nc1ccc2c(c1)OCCO2 | 87* | 45* | -13% | . | -19% | ?
Cc1cn2c(=O)cc(COc3ccc(C(C)(C)C)cc3)nc2s1 | . | . | 17%[46.1 µM] | -12% | -12% | -8%[46.1 µM]
O=C(Nc1ccc(-c2cscn2)cc1)C1CCCN(Cc2ccccc2)C1 (stereo not given) | 19 | 24* | . | . | . | .
SMILES | Shiga inhibitor | CHX counter | LASV entry inh | VACV mCherry inh | VACV Venus inh | MARV entry inh
C/C(=N\NC(=O)C1CC1)c1cccnc1 | 11 | 1 | 6% | i | -4% | -25%
Cc1ccc(S(=O)(=O)C(CNC(=O)c2ccc(F)c(F)c2)c2ccco2)cc1 (stereo not given) | . | . | -26%[46.1 µM] | -12% | -18% | .
CC1=C2CCCC[C@@]23C2C(=O)N(C)C(=O)[C@@H]2ON3OC1 (stereo not given in full) | . | . | . | -8% | 3% | .
COc1ccc(-n2cc(-c3ccccc3)[nH]c2=S)c(OC)c1 | -17 | -4 | . | . | . | .
O=C1[C@@H]2[C@@H]3C[C@@H]([C@H]4ON=C(c5ccc(Cl)cc5)[C@@H]34)[C@@H]2C(=O)N1c1ccc2c(c1)OCO2 | -12 | 2 | -13% | 0% | -13% | ?
O=C(CCn1nc(-c2ccc(Cl)cc2)c2ccccc2c1=O)Nc1ccc(OC(F)(F)F)cc1 | . | . | 2%[46.1 µM] | -7% | -6% | -2%[46.1 µM]
COc1ccc2c(c1)CO[C@H]([C@H](O)COC(C)=O)[C@H]2C=Cc1ccccc1 | . | . | . | . | . | -2%[14.2 µM]
CCOc1ccccc1-n1nnnc1SCC(=O)NC(=O)Nc1ccc2c(c1)OCCO2 | 20 | 13* | 3% | . | -22% | ?
CNC(=O)c1cc(C(=O)c2ccc(C(F)(F)F)cc2F)c[nH]1 | 21 | 19* | -1% | i | -7% | 27%[46.1 µM]
COc1cccc(-c2nc3ccc([N+](=O)[O-])cc3o2)c1 | 29* | 12 | ? | i | -7% | ?
Cc1ccc(/C(N)=N/OC(=O)Cc2cccc3ccccc23)cc1 | 2 | -4 | ? | -25% | -20% | ?
CNC(=O)CCc1nc(-c2ccc(C(C)(C)C)cc2)no1 | 57 | 41* | ? | -3% | -26% | 0.89µM*
O=C(CC1SC(N2CCCC2)=NC1=O)Nc1ccc(C(=O)NCc2ccc(F)cc2)cc1 (stereo not given) | . | . | 7% | i | 2% | -1%[46.1 µM]
CCN(CC)C(=O)C1CCCN(Cc2nc(-c3cccs3)no2)C1 (stereo not given) | -5 | -2 | 5%[46.1 µM] | -12% | 25% | 6%[46.1 µM]
Cc1ccc(NC(=O)/C=C2\NC(=O)CS2)cc1 | 62* | 45* | 10% | i | -4% | 10%[46.1 µM]
COc1ccccc1-n1c(-c2ccccc2)c[n+]2c1CCc1ccccc1-2 | -9 | 1 | 2.8µM* | -17% | ? | ?
CN(c1ccccc1)c1nc(N)c([N+](=O)[O-])c(Nc2cccc(F)c2)n1 | 3 | -1 | . | . | . | .
CC(=O)Nc1ccc(NC(=O)COc2ccc(Br)cc2C)cc1 | -10 | 8 | 8% | -17% | -11% | -26%
O=C(Nc1ccnc(=O)[nH]1)c1sc2ccccc2c1Cl | -6 | -1 | . | -13% | -5% | .
CC(C)OCCCn1c(=S)[nH]c2ccc(N3CCOCC3)cc2c1=O | -12 | 3 | 5.8µM* | . | . | ?
S=C(Nc1ccccc1)N1CCCCC1 | 18 | 6 | 19% | . | . | 6%
Cc1ccc(Oc2ccc(-c3nc(N)nc(N)n3)cc2)cc1 | 29 | 12* | -7% | -9% | -16% | 1%
Cc1cc(-c2nc3cc(F)ccc3s2)ccc1N | . | . | 2.2µM* | ? | ? | 7.1µM*
COCCCNC(=O)c1ccc2nc3ccccc3c(=O)n2c1 | -1 | 13* | -25% | . | . | -28%
CC(=O)Nc1ccc(NC(=O)CSc2nnnn2-c2ccc3c(c2)OCCO3)cc1 | -3 | 10 | -1% | . | . | 2%
COc1ccc(-c2cc(=O)c3c(O)c(OC)c(OC)c(OC)c3o2)cc1 | . | . | -3%[46.1 µM] | -4% | -8% | 0%
NC(=O)c1c(NC(=O)c2ccco2)sc2c1CCC2 | 44* | 22* | ? | ? | -26% | ?
Cc1ccccc1CNC(=O)Nc1ccc(Cl)cc1 | 69* | 34* | -6%[46.1 µM] | i | -16% | ?

Bioassay records as filed in PubChem BioAssay.
